Experimental data from PubChem BioAssay (NCI).
The panel holds about 83,000 compounds, 20% with a hit somewhere; the sample as a whole holds those more often.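 Single-dose data. Exposure time 48 hours. Values below 10 considered active.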 A number with no mark means an inactive call. Activity calls are given as the source filed them.

Tested on: HOP-92 NSCLC
Assay: NCI-60 one-dose screen, 48 h (100 = growth as untreated, 0 = no growth, -100 = all killed)
Conditions: 10 µM
Description: Growth inhibition of the HOP-92 human Non-Small Cell Lung tumor cell line is measured as a screen for anti-cancer activity. Cells are grown in 96 well plates and exposed to the test compound for 48 hours. Compounds are tested at a single concentration, which is 10^-5 M for most compounds. The reported endpoint is percent growth (GI% or GIPRCNT), where numbers from 0 - 100% represent growth inhibition, and numbers from -100% - 0 represent cell death. For example, a value of 40 represents 60% growth inhibition. A value of 0 means no net growth occurred over the course of the experiment. A value of -40 indicates 40% of cells at the beginning of the experiment died by the end of the experiment. A value of -100 means all cells are dead at the end of the experiment.
NCI-60 Human Tumor Cell Lines Screen was performed using the standard one-dose NCI protocol, which is described in more detail at https://dtp.cancer.gov/discovery_development/nci-60/default.htm.
Compounds with GIPRCNT values below 10 were considered active. Activity score was based on GIPRCNT using the following formula: […]
Score is 0 for GIPRCNT values of 100 or above, 50 for GIPRCNT values of 0, and 100 for GIPRCNT values of -100.

Row | Compound | growth
1 | COc1ccc(Cl)cc1Nc1nc(C(F)(F)F)ccc1C(=O)N/N=C/c1cc(OC)c(OC)c(OC)c1 | -12% (active)
2 | Clc1ccc(C2=NN=C3C(Cc4ccccc4)=Nc4ccccc4N3C2)cc1 | 87.4%
3 | O=C1/C(=C/c2ccc3c(c2)OCO3)SC(=S)N1C1c2ccccc2Oc2ccccc21 | 90.7%
4 | COc1ccc(-c2nn(-c3cccc(Cl)c3)cc2-c2c(C#N)c(=O)n3[nH]c(-c4ccc(C)cc4)nc3c2C#N)cc1 | 59.2%
5 | COc1ccc(-c2n[nH]nc2-c2cc(OC)c(OC)c(OC)c2)cc1 | -1.89% (active)
6 | O=C(NCCCNS(=O)(=O)c1ccc(Cl)cc1)Nc1ccc(-n2cc(-c3ccncc3)c(-c3ccc(Cl)c(O)c3)n2)cc1 | 37.3%
7 | CCCCCCCCCCOC(c1ccccc1)c1ccccc1 | 103%
8 | CN1CCN(CC(=O)Nc2cccc(-n3cc(-c4ccncc4)c(-c4ccc(Cl)c(O)c4)n3)c2)CC1 | 15.4%
9 | Cc1cc(CCNC=O)c(C)c2c1sc1ccccc12 | 91.2%
10 | COC(=O)c1c[nH]c2cc(OC(C)C)c(OC(C)C)cc2c1=O | 80.5%
11 | COc1ccc(-c2nn(-c3cccc(Cl)c3)cc2C=C(C#N)C#N)cc1 | 11%
12 | CN(C)CCN(Cc1ccccc1)c1ccc2ccccc2n1 | 75.6%
13 | Nc1nccc(OCCO)n1 | 113%
14 | Fc1ccc(C(c2ccc(F)cc2)C(Cl)Cl)cc1 | 75.8%
15 | O=C(Nc1ccc2c(O)cc(S(=O)(=O)O)cc2c1)c1ccc([N+](=O)[O-])cc1 | 89.8%
16 | COc1cc(-c2nc3ccccc3o2)cc(CN2CCCCC2)c1O | 103%
17 | COc1ccc(Cl)cc1Nc1nc(C(F)(F)F)ccc1C(=O)N/N=C/c1ccc(Cl)cc1 | 25.7%
18 | COc1cc(C2CC(c3ccc4c(c3)OCO4)=NN2c2ccccc2)cc(OC)c1OC (stereo not given) | 84.1%
19 | COc1cc(C)ccc1Oc1nc(Nc2ccc(N3CCOCC3)cc2)ncc1NC(=O)Nc1cc(C(F)(F)F)cc(C(F)(F)F)c1 | 66.8%
20 | Nc1cc(-c2ccncc2)c[nH]c1=O | 90.9%

Row | Compound | growth
21 | CC(=O)C1CCC2C3CC=C4CC(SC(=N)N)CCC4(C)C3CCC12C (stereo not given) | 30.2%
22 | COc1cc(-c2csc(NC(=O)Nc3cc(C(F)(F)F)cc(C(F)(F)F)c3)n2)cc(OC)c1OC | -25.9% (active)
23 | CN(C)CCOc1ccccc1NC1=C(Cl)C(=O)C(Nc2ccccc2OCCN(C)C)=C(Cl)C1=O | 59.9%
24 | COc1ccc(/C=C/c2nnc(/C=C/c3ccc(OC)c(OC)c3)o2)cc1OC | 20.4%
25 | COc1cc(Cc2cc(-c3ccccc3)n[nH]c2=O)cc(OC)c1OC | 35.8%
26 | COc1ccc(-c2csc(NC(=O)c3ccc(Cc4n[nH]c(=O)c5cccnc45)cc3)n2)cc1 | 75.3%
27 | N#CC1=CC2CN(Cc3ccccc3)C1C1C(=O)N(c3ccccc3)C(=O)C21 (stereo not given) | 108%
28 | COc1ccc(/C=C2\CCCC3=C2N=C2SC(C)=CN2C3c2ccc(OC)cc2)cc1 (stereo not given) | 93.8%
29 | C=CCN(CC=C)C(=O)[C@H](CC)[C@@H]1CC[C@@H](C)[C@@H]([C@H](C)[C@@H](O)[C@@H](C)C(=O)[C@H](CC)C2O[C@]3(C=CC(=O)[C@]4(CC[C@@](C)([C@H]5CC[C@](O)(CC)[C@H](C)O5)O4)O3)[C@H](C)C[C@@H]2C)O1 (stereo not given in full) | -8.35% (active)
30 | COc1cc2cc(Oc3ccc(NC(=O)Nc4ccc(C(F)(F)F)cc4)cc3)c(C)nc2cc1OC | 56.3%
31 | COc1cc(-c2nn(-c3cccc(NC(=O)CCN4CCN(c5ccccc5)CC4)c3)cc2-c2ccncc2)ccc1Cl | 4.23% (active)
32 | CCC(CC)n1c(C)cc(=O)n1C(CC)CC | 99.9%
33 | CC(=O)COc1ccc(Cl)cc1Cl | 91%
34 | COc1ccccc1/C=N\N/C(N)=N\N=C\c1ccccc1OC | 48.9%
35 | COc1cc(/C=C2\CCCC3=C2N=C2SC(C)=CN2C3c2cc(OC)c(OC)c(OC)c2)cc(OC)c1OC (stereo not given) | 55.4%
36 | CC(C)(C)OC(=O)N1CCc2c(sc3ncnc(N/N=C/c4cccc5ccccc45)c23)C1 | 25.6%
37 | Nc1ccn(Cc2nnc(CCC(=O)c3nc4ccccc4[nH]3)o2)c(=O)n1 | 66.1%
38 | CCOC(=O)Cn1c(=O)c2sc3ncccc3c2n2nnc(-c3ccccc3)c12 | 71%
39 | COC(=O)C1OC1c1cc([N+](=O)[O-])ccc1OC (stereo not given) | 106%
40 | COc1ccc(-c2cc(-c3ccc(Cl)cc3)nc(SCCCCCCC(=O)NO)n2)cc1OC | 40.6%
